Assay outcomes as filed in PubChem BioAssay.
The list is not random: actives were taken first. Their share in the collection is about 12%.
SARS PLP yeast: qHTS of Yeast-based Assay for SARS-CoV PLP | S. cerevisiae expressing SARS-CoV PLpro, growth rescue | Potency, µM (highest dose often 32.9 µM), for inactives: top-dose activity, positive = growth rescue, hits mostly activators | 0.19% of 330,000 active; calls by dose curve; also: 0% is about no effect; nearly all actives have a fitted effect of over 55% in size
Pf growth 96h: Primary qHTS for delayed death inhibitors of the malarial parasite plastid, 96 hour incubation; P. falciparum luciferase reporter growth, 96 h; Potency, µM (highest dose often 28.7 µM), without a hit: at the top dose activity change, negative = inhibition, most hits filed as inhibitors; 6.9% of 320,000 active; AID 504834, 2011; also: % is scaled to controls: 0 for no effect and ±100 for the full control effect
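Two-generation exposure (96 h) targets delayed-death phenotype. Reporter parasites carrying integrated firefly luciferase, in red cells at 2% hematocrit and 0.05% parasitemia final, kept at 37 C, 5% CO2; luminescence loss indicates inhibition.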
Pf growth 48h: Primary qHTS for delayed death inhibitors of the malarial parasite plastid, 48 hour incubation; P. falciparum luciferase growth in erythrocytes, 48 h; Potency, µM (doses to about 28.7 µM), inactives show at the highest dose activity change, negative = inhibition, usual class: inhibitors; 5.9% of 310,000 active; AID 504832, 2011; also: % is scaled to controls: 0 for no effect and ±100 for the full control effect
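Cell-based growth assay: transgenic P. falciparum expressing firefly luciferase, cultured in red cells within RPMI 1640 containing 0.5% w/v Albumax, 24 mM bicarbonate and gentamycin. A drop in luciferase activity indicates inhibition.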
NS1 inh: qHTS Assay for Inhibitors of Influenza NS1 Protein Function. Potency, µM (titrated, usually from 46.1 µM), for inactives: at the highest dose activity, positive = more growth. 0.4% of 270,000 active. AID 2326, 2010; calls by dose curve; also: actives are rising curves; nearly all actives have a fitted effect of over 50% in size
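OD600 was taken as the measure of yeast growth restored by compound in an NS1-expressing S. cerevisiae strain. Cells had been washed out of glucose medium and diluted 1:100 into galactose -URA medium, pH 6.0.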
AMA1 RON2 block: qHTS for Inhibitors of AMA1-RON; Towards Development of Antimalarial Drug Lead: Primary Screen | AlphaScreen AMA1-biotinylated RON2 peptide binding | Plasmodium falciparum AMA1 (3D7) - RON2 peptide interaction | AID 720542, 2013 | Potency, µM (series often up to 58.2 µM), for the others: top-dose activity change, negative = inhibition, most hits filed as inhibitors | 0.2% of 360,000 active;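 also: 0% = vehicle wells and -100% = peptide control; nearly all actives have a fitted effect of over 45% in size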
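AMA1 (3D7) with his tag at 25 nM final met compounds first, then biotinylated RON2 peptide at 25 nM; detection used donor plus acceptor beads, 10 µg/mL apiece, read by AlphaScreen after 30 min at room temperature.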
HCV inhibitor: qHTS Assay for Inhibitors of Hepatitis C Virus (HCV) | Huh7.5.1 HCVcc-Cre infection, luciferase reporter, 44 h | Potency, µM (top dose mostly 41.8 µM), without a hit: at the top dose activity change, negative = inhibition, actives largely listed as inhibitors | 3.4% of 340,000 active | AID 651820, 2012; also: % is scaled to controls: 0 for no effect and ±100 for the full control effect
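Seed cells (1,000/well) for 4 h; treat with compound and infect with HCVcc-Cre, moi about 0.5. Incubate 44 h, then detect luciferase activity.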
Numbers without * were called inactive; ? = inconclusive; nt = not tested or not shown; [ ] = remark or other dose. Unless noted, calls follow the shape of the dose curve; as a rule, active = well fitted curve in the direction sought with a large enough effect; inconclusive = small, poorly fitted or top-dose-only effect, or another doubt; inactive = no such curve, though single readings can be large; an effect the other way counts as inactive or inconclusive. Potency is read from the fitted curve at half-maximal effect.

SMILES	SARS PLP yeast	Pf growth 96h	Pf growth 48h	NS1 inh	AMA1 RON2 block	HCV inhibitor
Cc1cc(=O)[nH]c2c(C)cc(S(=O)(=O)N3CCCCC3)cc12	-5%	13µM*	-6%	-6%	-12%	6%
COc1ccc(C2=CC(=O)C[C@H](c3ccc(F)cc3)C2)c(OC)c1	2%	?	?	nt	-11%	?
CCn1c(=O)c(C(=O)CN2c3ccccc3CC2C)c(N)n(Cc2ccccc2)c1=O (stereo not given)	1%	?	?	?	8%[2.32 µM]	?
Nc1nc(NCCCN2CCOCC2)nc(Nc2cccc(F)c2)c1[N+](=O)[O-]	0%	?	-14%	5%	0%	-21%
O=C(CN1CCN(C(c2ccccc2)c2ccccc2)CC1)N1N=CCC1c1ccccc1 (stereo not given)	0%	12µM*	?	2%	-13%	?
O=C(CSc1nnc(-c2ccc(O)cc2)o1)NNC(=O)c1ccncc1	3%	51%	18%	1%	89%	17%
C/C(=N\NC(=O)c1cc2ccccc2cc1O)c1ccc2c(c1)OCO2	-6%	5.2µM*	6.6µM*	8%	29%	-3%
COc1ccc(N2C(=O)c3ccccc3NC2c2ccc(OC)c(CSc3ccccn3)c2)cc1 (stereo not given)	8%	146%	117%	-7%	-1%	-14%
CCOC(=O)C1CCN(C(=O)CCC2CCCC2)CC1	-5%	31%	45%	14%	-3%	3%
N#Cc1c(Nc2ccccc2)[n+]([O-])c2ccc(Cl)cc2[n+]1[O-]	nt	nt	nt	nt	34%	2.8µM*
CCc1ccc(NC(=S)NC2CCN(Cc3ccccc3)CC2)cc1	-9%	0%	0%	5%	-7%	?
CC[C@@]1(O)C(=O)OCc2c1cc1n(c2=O)Cc2cc3c(CN(C)C)c(O)ccc3nc2-1	nt	11µM*	8.5µM*	-8%	?	?
CCn1c(COc2cccc(C)c2C)nnc1SCC(=O)N1CCN(c2ccc(OC)cc2)CC1	4%	9.3µM*	?	14%	-4%	?
CCC(=O)Nc1ccc(-c2ccc(NC(=O)CC)c(OC)c2)cc1OC	-1%	0%	3%	4%	0%	?
Cc1cccc(-c2cc3c(N=O)c4ccccc4c-3n[nH]2)c1	-1%	45%	38%	nt	-4%	11µM*
Nc1ccccc1S(=O)(=O)C(F)F	-4%	16%	21%	4%	-2%	-2%
CCn1c(SCC(=O)N2CCCc3ccccc32)nnc1-c1cccs1	1%	17%	?	-4%	5%	?
CC(C)(C)OC(=O)N1CCC(NC(=O)c2ncn(Cc3ccccc3)c2C(=O)NC2CCN(C(=O)OC(C)(C)C)CC2)CC1	0%	?	5.2µM*	nt	-8%	-20%
COC(=O)C1=CN(Cc2cccs2)C=C(C(=O)OC)C1c1ccc(OC)cc1OC	0%	30%	?	6%	50%	-11%
COc1ccc(C(=O)Nc2ccc(NC(=O)c3cccs3)cc2)cc1Cl	4%	?	-9%	7%	14%	-12%
O=[N+]([O-])c1cc(Cl)ccc1N1CCN(c2cccc(C(F)(F)F)c2)CC1	5%	12µM*	?	-6%	?	-3%
Cc1ccc(SCC(=O)OC(C)C(=O)NC2CCCCC2C)c(C)c1 (stereo not given)	10%	?	-13%	nt	-3%	7%
COc1cc2c3nnc(-c4ccc(F)cc4)c-3cn(Cc3ccccc3)c2cc1OC	10%	0.41µM*	?	5%	-17%	?
Cc1cc(SCC(=O)c2ccc(O)c(O)c2)n2nc(C)c(-c3ccccc3)c2n1	?	?	?	13%	80%	11µM*
CCCCC1(CC(=O)OCC)C(=O)N(c2ccccc2)N(c2ccccc2)C1=O	-18%	15µM*	?	-18%	-1%	6%
SMILES	SARS PLP yeast	Pf growth 96h	Pf growth 48h	NS1 inh	AMA1 RON2 block	HCV inhibitor
Cc1cc(-n2c(C)cc(C(=O)CN3C(=O)C(=O)N(C)C3=O)c2C)no1	-4%	nt	nt	nt	10%	9%
CS(=O)(=O)c1ccc(Cl)c(NC(=O)CSc2n[nH]c(-c3cccs3)n2)c1	-2%	1%	-11%	nt	-15%	21%
Cn1c(NCCCN2CCOCC2)nc2c1c(=O)n(Cc1ccc(Cl)c(Cl)c1)c(=O)n2C	7%	nt	13µM*	-11%	-11%	?
Cn1nc(C(F)(F)F)c(C(=O)Nc2ccc(F)cc2F)c1Sc1ccc(C(F)(F)F)cc1	3%	8.3µM*	?	18%	8%	-8%
COC(=O)c1cc(C)sc1NC(=O)C1CC(=O)NN1Cc1ccccc1 (stereo not given)	-14%	?	-11%	-7%	27%	3%
Cc1cc(NC(=O)c2cccs2)n(-c2nc3ccccc3[nH]2)n1	1%	-23%	?	0%	30%	?
COCCNC(=O)C1CCC(CNS(=O)(=O)c2ccc3c(c2)CC(C)N3C(=O)C2CC2)CC1 (stereo not given)	1%	12µM*	13%	-21%	14%	-4%
CCn1c(CC(=O)Nc2cccc(OC)c2)nnc1SCC(=O)N1CCN(c2ccccc2)CC1	-4%	15%	-11%	-13%[9.22 µM]	0%	-15%
CCCN1CCN(CCCNC(=O)C(CC)n2nc(C)n3c(cc4occc43)c2=O)CC1 (stereo not given)	0%	?	1%	12%	-1%	-12%
CS(=O)(=O)c1ccc2nc(NC(=O)Nc3ccc(Cl)cc3)sc2c1	8%	1.2µM*	?	13%	-2%	-2%
CC(C)(Sc1cc(C(C)(C)C)c(O)c(C(C)(C)C)c1)Sc1cc(C(C)(C)C)c(O)c(C(C)(C)C)c1	17%	1µM*	7.2µM*	19%	6%	-11%[8.37 µM]
O=C1CC(N2CCOCC2)C(=O)N1c1ccc(Cl)cc1 (stereo not given)	-6%	0%	7.4µM*	-8%	14%	0%
C=CCNc1nc(NCCOC)c2sc(-c3ccccc3)cc2n1	nt	nt	nt	nt	-5%	nt
O=C(NCCN1CCC2(CC1)C(=O)NCN2c1cccc(F)c1)c1ccc2ccccc2c1	nt	nt	nt	nt	-23%	nt
